Only some compounds are listed: those with a hit (about 10% of all), similar ones and a draw of the others.
NIH3T3 tox = NIH 3T3 cell cytotoxicity; 94,000 tested, 4.3% active; Potency, µM (series often up to 96.7 µM), for inactives: top-dose activity change, negative = cytotoxicity, usual class: inhibitors; NIH 3T3 viability, CellTiter-Glo ATP luminescence, 48-72 h; AID 1345082; further: potency means the concentration at half of the fitted maximal effect; on the % scale 0 is the no-effect control and ±100 the full control effect; nearly all actives have a fitted effect of over 55% in size
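First NIH 3T3 cells are plated at 400 cells/well; next compound is pinned in; then plates incubate 48 or 72 hr at 37 °C; finally CellTiter-Glo is added and luminescence read after 10 min.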
GPT2 inhibitor = blocks human glutamate pyruvate transaminase 2; Q8TD30; Recombinant GPT2, coupled pyruvate oxidase/HRP Amplex Red fluorescence; Potency, µM (highest dose often 57.7 µM), for inactives: at the top dose activity change, negative = inhibition, most hits filed as inhibitors; 100,000 tested, 0.25% active; further: potency means the concentration at half of the fitted maximal effect; on the % scale 0 is the no-effect control and ±100 the full control effect; nearly all actives have a fitted effect of over 60% in size
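Recombinant GPT2 (10ng/uL) with 250uM a-KG and 2mM L-alanine, 30 min at room temperature, in HEPES pH 7.5 buffer. Pyruvate detected by pyruvate oxidase/HRP/Amplex Red fluorescence after 30 min in the dark; AOA (50uM) as positive control.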
FLuc inh = inhibitors of firefly (Photinus pyralis) luciferase; P08659; purified P. pyralis luciferase, luminescence, biochemical; Potency, µM (series often up to 115 µM), most hits filed as inhibitors; 76,000 tested, 2.5% active; AID 1347043; further: potency means the concentration at half of the fitted maximal effect; on the % scale 0 is the no-effect control and ±100 the full control effect; nearly all actives have a fitted effect of over 65% in size
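Biochemical qHTS: compound (6-point titration) added to 10uM D-luciferin plus 10uM ATP in Tris acetate pH 7.5 buffer with Mg, Tween-20 and BSA, then purified enzyme at 10nM; light output imaged.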
hNpr1 antagonist = antagonists of human natriuretic peptide receptor Npr1. AID 1347048. 76,000 tested, 1.6% active. Potency, µM (titrated, usually from 46.3 µM), without a hit: at the highest dose activity change, negative = inhibition, hits mostly inhibitors. HEK293 hNpr1 GloSensor cGMP, ANP-stimulated luminescence. P16066; calls by dose curve; further: potency means the concentration at half of the fitted maximal effect; on the % scale 0 is the no-effect control and ±100 the full control effect; nearly all actives have a fitted effect of over 60% in size
Target sequence (P16066 whole entry, looked up): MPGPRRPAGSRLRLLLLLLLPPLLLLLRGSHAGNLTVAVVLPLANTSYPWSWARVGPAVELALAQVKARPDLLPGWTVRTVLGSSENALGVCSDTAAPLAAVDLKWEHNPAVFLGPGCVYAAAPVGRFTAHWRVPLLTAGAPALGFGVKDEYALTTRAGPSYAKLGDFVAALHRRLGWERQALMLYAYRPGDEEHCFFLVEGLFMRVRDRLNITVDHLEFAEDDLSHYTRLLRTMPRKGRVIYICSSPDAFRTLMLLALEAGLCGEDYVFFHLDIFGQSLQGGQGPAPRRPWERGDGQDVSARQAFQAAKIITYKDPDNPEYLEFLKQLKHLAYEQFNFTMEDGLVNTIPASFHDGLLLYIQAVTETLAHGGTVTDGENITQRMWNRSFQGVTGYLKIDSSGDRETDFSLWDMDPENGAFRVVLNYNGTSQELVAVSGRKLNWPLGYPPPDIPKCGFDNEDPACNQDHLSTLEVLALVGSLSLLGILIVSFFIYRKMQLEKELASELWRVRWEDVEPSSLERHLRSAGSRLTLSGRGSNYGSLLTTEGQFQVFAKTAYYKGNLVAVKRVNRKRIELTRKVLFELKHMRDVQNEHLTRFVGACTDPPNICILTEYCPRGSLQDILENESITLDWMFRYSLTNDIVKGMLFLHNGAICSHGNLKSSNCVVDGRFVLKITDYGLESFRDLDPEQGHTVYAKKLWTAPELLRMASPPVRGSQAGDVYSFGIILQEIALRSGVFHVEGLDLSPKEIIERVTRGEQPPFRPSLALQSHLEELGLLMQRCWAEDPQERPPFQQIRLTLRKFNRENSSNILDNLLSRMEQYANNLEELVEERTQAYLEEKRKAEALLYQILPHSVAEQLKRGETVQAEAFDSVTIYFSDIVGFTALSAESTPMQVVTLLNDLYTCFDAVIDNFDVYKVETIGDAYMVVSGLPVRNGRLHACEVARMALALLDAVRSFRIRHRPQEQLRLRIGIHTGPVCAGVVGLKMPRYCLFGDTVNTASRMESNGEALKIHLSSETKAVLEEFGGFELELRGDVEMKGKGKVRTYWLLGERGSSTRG
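Compound pre-incubated 30 min at room temperature on GloSensor-loaded HEK293 cells stably carrying hNpr1 and the pGS-40F cGMP biosensor. Stimulation uses hNppA at 0.1 nM final; luminescence is taken at baseline and 20 min post-agonist.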
HEK293 tox = cytotoxic compounds in HEK 293 cells; HEK 293 viability, ATP luminescence (CellTiter-Glo), 48-72 h; Potency, µM (highest dose often 115 µM), for the others: at the highest dose activity change, negative = cytotoxicity, hits mostly inhibitors; 94,000 tested, 6.6% active; AID 1345083; further: potency means the concentration at half of the fitted maximal effect; on the % scale 0 is the no-effect control and ±100 the full control effect; nearly all actives have a fitted effect of over 60% in size
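HEK 293 seeded at 250 cells/well receive compound via pintool. After 48 or 72 hr at 37 degree Celsius, 5% CO2 and 95% humidity, CellTiter-Glo is dispensed and luminescence read following 10 min at room temperature.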
NPR1 antag cnf = hNpr1 antagonism, confirmation assay; shares compounds with hNpr1 antagonist; HEK293 hNpr1 cGMP GloSensor luminescence, ANP-stimulated; Potency, µM (doses to about 57.6 µM), inactives show top-dose activity change, negative = inhibition, most hits filed as inhibitors; 1,400 tested, 76% active; AID 1347044; calls by dose curve; further: potency means the concentration at half of the fitted maximal effect; nearly all actives have a fitted effect of over 70% in size
Npr2 selectivity = hNpr2 antagonism, selectivity versus Npr1; Potency, µM (series often up to 57.6 µM), for inactives: top-dose activity change, negative = inhibition, most hits filed as inhibitors; shares compounds with hNpr1 antagonist; HEK293 hNpr2 GloSensor cGMP luminescence, CNP-stimulated; 1,400 tested, 67% active; calls by dose curve; further: potency means the concentration at half of the fitted maximal effect; nearly all actives have a fitted effect of over 70% in size
FLuc counter = counter-screen for Npr1 antagonists: firefly luciferase inhibitors. shares compounds with hNpr1 antagonist. purified FLuc enzyme, luminescence, Km substrate. Potency, µM (doses to about 57.6 µM), for the others: at the top dose activity change, negative = inhibition, most hits filed as inhibitors. 1,400 tested, 0.7% active. AID 1347047; further: potency means the concentration at half of the fitted maximal effect; 0% is about no effect
GloSensor ctrl = counter-screen for Npr1 antagonists: GloSensor control cell line | shares compounds with hNpr1 antagonist | HEK293 GloSensor cGMP, SNP-stimulated, luminescence | Potency, µM (top dose mostly 57.6 µM), for the others: at the top dose activity change, negative = inhibition, actives largely listed as inhibitors | 1,400 tested, 69% active | AID 1347051; calls by dose curve; further: potency means the concentration at half of the fitted maximal effect; on the % scale 0 is the no-effect control and ±100 the full control effect; nearly all actives have a fitted effect of over 70% in size
GPT2 conf = confirmation of human GPT2 inhibitors. shares compounds with GPT2 inhibitor. GPT2 enzyme, coupled Amplex Red pyruvate fluorescence. Potency, µM, hits mostly inhibitors. 95 tested, 90% active. AID 1671187
Numbers without * were called inactive; i = inactive; ? = inconclusive; . = not tested or not shown; ! = not active in a repeat; [ ] = dose if it differs, or a comment. Unless noted, the call rests on the fitted dose curve; in most records, active means well fitted curve in the direction sought with a large enough effect; inconclusive means small, poorly fitted or top-dose-only effect, or another doubt; inactive means no such curve, though single readings can be large; an effect the other way counts as inactive or inconclusive.

SMILES | NIH3T3 tox | GPT2 inhibitor | FLuc inh | hNpr1 antagonist | HEK293 tox | NPR1 antag cnf | Npr2 selectivity | FLuc counter | GloSensor ctrl | others
COc1cc2c(cc1Oc1ccccc1)NC(=O)C21CCN(C(=O)c2ccccc2)CC1 | ? | 2%[88.5 µM] | i | ? | ? | . | . | . | .
CCC(CC)c1cc([C@H]2CN3CC[C@H]2C[C@@H]3CNS(C)(=O)=O)nc(-c2ccncc2)n1 | -15% | -5% | i | 2% | -10% | . | . | . | .
O=C(C1CCCCC1)N1[C@H]2CC[C@@H]1c1cnc(-c3ccc(F)cc3)nc1C2 | -30% | -14% | i | 6.3µM* | -34% | 9.7µM* | 11µM* | 5% | 9.7µM*
O=C(NC[C@H]1C[C@@H]2CCN1C[C@@H]2CN1CCCCC1)Nc1ccsc1 | -28%[174 µM] | i | i | 5%[70.6 µM] | -19%[172 µM] | . | . | . | .
COc1ccc(C2(C(=O)N3CCC4(CC3)c3nccn3-c3ccccc3CN4C)CC2)cc1 | -15% | i | i | 8.9µM* | ? | 17µM* | 5.4µM* | 2% | 7%
COc1cccc(CC(=O)N2[C@H]3CC[C@@H]2c2cnc(C)nc2C3)c1 | 0% | i | i | 0% | 3% | . | . | . | .
O=C(C1CCCC1)N1[C@H]2CC[C@@H]1c1cnc(-c3ccc(F)cc3)nc1C2 | -11% | i | i | 10µM* | 16µM* | 8.6µM* | 12µM* | -1% | 8.6µM*
Cc1cccc(OCC(=O)N2[C@H]3CC[C@@H]2c2cnc(-c4ccc(F)cc4)nc2C3)c1 | ? | i | i | ? | ? | ? | ? | 4% | ?
Oc1ccc2[nH]cc(CCCCN3CC=C(c4ccccc4)CC3)c2c1 | . | 3.5µM* | . | . | . | . | . | . | . | GPT2 conf=7.7*
CC[C@H]1CN2CC[C@H]1C[C@@H]2CNC(=O)Nc1ccc(Br)cc1 | -13%[174 µM] | -4%[88.5 µM] | i | 7%[70.6 µM] | 3%[172 µM] | . | . | . | .
CN1Cc2ccccc2-n2ccnc2C12CCN(C(=O)C1(c3ccccc3)CC1)CC2 | -5% | -3% | i | ? | ? | ? | ? | -1% | 14%
COc1cc2c(cc1Oc1ccccc1)NC(=O)C21CCN(C(=O)C2CCC2)CC1 | ? | 4%[88.5 µM] | i | -12%[70.6 µM] | ? | . | . | . | .
CCC1CC2CN3CCc4c([nH]c5ccccc45)C(C(=O)OC)(C2)C13 (configuration not stated) | . | -4%[27.3 µM] | . | . | . | . | . | . | .
c1ccc2c(c1)Nc1ccccc1S2 | . | 11µM*! | . | . | . | . | . | . | . | GPT2 conf=2.8*
Cc1cc(C(=O)N2[C@H]3CC[C@@H]2c2cnc(-c4ccc(F)cc4)nc2C3)n[nH]1 | ? | 1% | i | 13µM* | ? | 24µM* | 24µM* | -2% | 24µM*
COc1cc2c(cc1Oc1ccccc1)NC(=O)C21CCN(CCC(C)C)CC1 | ? | -8%[88.5 µM] | i | -15%[70.6 µM] | ? | . | . | . | .
CC(C)N1CC2CCC(C1)N2Cc1ccccc1 | i | 5%[88.5 µM] | . | . | i | . | . | . | .
